According to PubChem BioAssay:
Active and inactive are the calls of the source.

Columns and labels:
[1] = compound effects on lung adenocarcinoma cell viability – A549, calcein-AM fluorescence, 48 h, basal, profiling panel (AID 1162); details: higher = more signal
[2] = compound effects on differentiated 3T3-L1 adipocyte viability – cell-based, 3T3-L1 adipocytes, calcein-AM fluorescence, 48 h, basal, profiling panel (AID 1163); details: 3T3-L1 adipocytes viability, higher = more signal
[3] = compound effects on hepatocellular carcinoma cell viability – HepG2, calcein-AM fluorescence, 48 h, basal, profiling panel (AID 1164); details: higher = more signal
[4] = compound effects on multiple myeloma cell viability – MM1S, calcein-AM fluorescence, 48 h, basal, profiling panel (AID 1165); details: higher = more signal;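 note: viability of MM1S multiple myeloma cells under basal unstimulated conditions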
[5] = calcein-AM signal in unstimulated myeloma cells – cell-based, calcein-AM fluorescence, 48 h, PK04 Diversity Set, profiling panel (AID 1166); details: RPMI8226 myeloma viability, higher = more signal;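 note: cells grown under basal conditions without added stimulus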
[6] = JC-1 mitochondrial signal, unstimulated HepG2 cells – cell-based, JC-1 fluorescence, 24 h, 100 nL compound, profiling panel (AID 1167); details: HepG2 mitochondrial potential, higher = more signal
[7] = JC-1 mitochondrial signal, unstimulated adipocytes – cell-based, JC-1 fluorescence, 3T3-L1 adipocytes, 24 h, 100 nL compound, profiling panel (AID 1168); details: JC-1 mitochondrial fluorescence, higher = more signal, called active from +8 up or from −8 down
[8] = JC-1 mitochondrial signal, unstimulated myeloma cells – cell-based, JC-1 fluorescence, RPMI8226, 24 h, 100 nL compound, profiling panel (AID 1169); details: JC-1 mitochondrial potential fluorescence, higher = more signal
[9] = JC-1 mitochondrial signal, unstimulated MM1S myeloma – cell-based, JC-1 fluorescence, 24 h, 100 nL compound, profiling panel (AID 1170); details: MM1S mitochondrial potential, higher = more signal
[10] = resazurin metabolic signal in A549 cells – cell-based, resazurin fluorescence, 24 h, PK04 Diversity Set, profiling panel (AID 1171); details: A549 viability, higher = more signal, called active from +8 up or from −8 down
Note: test concentration not given here.

| Compound | z-score [1] | z-score [2] | z-score [3] | z-score [4] | z-score [5] | z-score [6] | z-score [7] | z-score [8] | z-score [9] | z-score [10] |
| --- | --- | --- | --- | --- | --- | --- | --- | --- | --- | --- |
| CCc1cc2c(nc1CC)CCN(CCC(C)=NOC[C@@H](O)[C@H]1O[C@@H]3OC(C)(C)O[C@@H]3[C@H]1O)C2 | 0.719 | 0.879 | 1.09 | -1.1 | -0.531 | 0.244 | -1.1 (inactive) | 0.527 | -0.162 | -0.0919 (inactive) |
| CC(C)C[C@@H]1NC(=O)[C@H]2C[C@@H](C(=O)NCCCCCCN(C)C)[C@@H](c3cccc(OCCO)c3)N2C1=O | -1.26 | 0.88 | -0.278 | 0.303 | 0.651 | -1.09 | -0.481 (inactive) | -0.0673 | -0.0169 | -0.21 (inactive) |
| CCN1C(=O)[C@H]2[C@H]3[C@H](O)[C@H](O)CC(=NOC(C)CN4CCCCc5nc(C)c(C)cc54)[C@@H]3CC[C@H]2C1=O (stereo not given in full) | -0.421 | 0.111 | 0.503 | 0.0768 | 0.173 | -0.214 | -1.21 (inactive) | -0.232 | -0.0499 | -0.378 (inactive) |
| CC(CCN1CCc2nc(-c3ccccc3)c(-c3ccccc3)cc2C1)=NO[C@H](C)c1cn([C@@H]2COC[C@H]2O)nn1 | 1.9 | 0.183 | 1.2 | 0.259 | -0.283 | 1.34 | -0.673 (inactive) | -0.291 | -0.381 | -0.579 (inactive) |
| C#C[C@@H](CC)O[Si](C#Cc1ccc(Oc2ccccc2)cc1)(C(C)C)C(C)C | -2.96 | -1.01 | -2.63 | -2.97 | -4.2 | -2.29 | -0.068 (inactive) | -0.291 | -1.11 | -0.936 (inactive) |
| CC(C)=C1C(=O)C(c2ccccc2)=C2CN3C(=O)N(CCc4ccccc4)C(=O)[C@]3(Cc3ccc(F)cc3)[C@H]21 | -0.751 | -0.0154 | -0.435 | -0.871 | -0.975 | 1.07 | -1.68 (inactive) | -0.0557 | -0.339 | 0.0406 (inactive) |
| O=C1O[C@@H](c2ccccc2)[C@@H](c2ccccc2)N2[C@@H](c3ccc(OCCO)cc3)[C@]3(C(=O)Nc4ccccc43)[C@@H](C(=O)N3CCN(c4ncccn4)CC3)[C@H]12 | -0.47 | -0.888 | 0.834 | -0.138 | 0.229 | -0.679 | 0.339 (inactive) | -0.842 | -0.779 | 0.42 (inactive) |
| C/C=C\[C@@H](NCc1ccccc1Br)[C@@H](O)Cc1ccccc1 | -1.17 | 1.43 | -1.44 | -1.53 | -3.29 | -1.34 | 0.0182 (inactive) | -0.926 | -0.0951 | -0.29 (inactive) |
| CC[C@@H](c1ccccc1)n1c(=O)n2n(c1=O)[C@H]1[C@H](O)[C@@H]3O[C@@H]3C(=NOCC=C(C)CCC=C(C)C)[C@H]1CC2 | -0.821 | 0.722 | -1.48 | -3.08 | -3.74 | -2.4 | 0.151 (inactive) | -0.829 | 0.198 | -0.0334 (inactive) |
| CCCNC(=O)OC[C@H]1O[C@H](CCON=C2[C@H]3CCn4c(=O)n(-c5ccccc5)c(=O)n4[C@H]3[C@H](O)[C@@H]3O[C@H]23)C=C[C@@H]1Oc1ccc(OC)cc1 | -0.343 | -0.414 | -0.555 | -1.83 | -1.44 | -0.25 | -0.567 (inactive) | -0.7 | -0.75 | -1.2 (inactive) |
| COc1ccc(CCNC(=O)[C@@H]2c3ccccc3C(=O)N(c3ccc(C)cn3)[C@H]2c2ccc(CO)cc2)cc1 | -0.174 | 0.821 | -0.513 | -0.243 | -0.194 | -0.814 | -0.195 (inactive) | 0.671 | 0.634 | 0.689 (inactive) |
| CCOC(=O)[C@H](Cc1ccccc1)NC(=O)CCC1CC(OC(=O)NCc2ccc3c(c2)OCO3)CC2(CCCC(COC(=O)NCc3cccc(C(F)(F)F)c3)O2)O1 (stereo not given in full) | 0.46 | 1.24 | -0.526 | 0.706 | -2.18 | 2.06 | -0.56 (inactive) | 0.918 | -0.622 | -0.0224 (inactive) |
| CCc1cc2c(nc1CC)CCN(CCC(C)=NOC(C)CN1CCCc3nc(C)c(C)cc31)C2 (stereo not given) | 0.566 | -0.326 | 0.595 | -2.4 | -0.305 | 1.31 | -0.415 (inactive) | -0.668 | -0.342 | 0.103 (inactive) |
| COc1ccc(COC(=O)NN=C2C[C@@H](O)[C@@H](O)[C@@H]3[C@@H]4C(=O)N(c5ccc(F)cc5F)C(=O)[C@@H]4CC[C@@H]23)cc1 | -0.102 | 0.257 | -0.987 | -0.738 | -0.952 | 0.556 | 0.301 (inactive) | -0.195 | 0.627 | 0.909 (inactive) |
| CC(=O)C[C@H](O)[C@@H](NC(=O)OC(C)(C)C)C(C)C | 0.143 | 0.819 | 0.0838 | -0.476 | -0.531 | -0.538 | -0.0163 (inactive) | -0.545 | -0.347 | -0.289 (inactive) |
| COCCOC(=O)N1C(=O)[C@@]2(c3cc(C#CC4(O)CCCCCC4)ccc31)[C@H](c1ccc(OCCO)cc1)N1[C@H](c3ccccc3)[C@H](c3ccccc3)OC(=O)[C@H]1[C@@H]2C(=O)NC[C@H](O)c1ccccc1 | 0.358 | 1.62 | -0.063 | -1.25 | -1.84 | -1.67 | 0.0493 (inactive) | -0.924 | -1.47 | 0.702 (inactive) |
| O=C1O[C@@H](c2ccccc2)[C@@H](c2ccccc2)N2[C@@H](c3ccc(OCCO)cc3)[C@]3(C(=O)Nc4ccc(C#CCCO)cc43)[C@@H](C(=O)N3CCCCCCC3)[C@H]12 | 0.819 | 1.02 | 0.874 | 0.206 | 0.269 | 0.523 | -0.564 (inactive) | -0.974 | -0.399 | 0.932 (inactive) |
| CC(=O)OC[C@H]1O[C@H](C#CCCCc2ccccc2)C=C[C@@H]1OC(C)=O | -0.442 | -0.0563 | -2.26 | -3.51 | -3.61 | -1.12 | 0.288 (inactive) | -0.861 | -2.26 | 0.899 (inactive) |
| C=COC[C@H]1CN2[C@@H](CC[C@@H](C)[C@@H]2c2ccc(Br)cc2)C(=O)O1 | 0.197 | 0.34 | 1.3 | 0.48 | -0.228 | 0.244 | 1.39 (inactive) | -0.56 | 0.252 | -0.0242 (inactive) |
| CC(C)[C@H](NC(=O)OC(C)(C)C)[C@@H](O)CC(=O)OC(C)(C)C | 0.403 | 1.24 | 0.026 | 0.793 | -0.229 | 0.251 | -0.689 (inactive) | 0.62 | 1.06 | -1.54 (inactive) |
| C[C@@H](c1ccccc1)N1C(=O)[C@H]2[C@H]3[C@H](O)[C@H](O)CC(=NNC(=O)OCc4ccccc4)[C@H]3CC[C@H]2C1=O | -0.34 | -0.903 | -0.208 | -0.0615 | 0.127 | -1.05 | -0.0829 (inactive) | 0.502 | 0.00989 | -0.0339 (inactive) |
| C[C@H](c1ccccc1)N1C(=O)[C@H]2[C@@H]3C(=CC[C@H]2C1=O)C(=O)[C@H]1O[C@H]1[C@H]3O | -1.86 | 0.265 | -4.46 | -3.11 | -3.94 | 1.02 | 1.02 (inactive) | -1.03 | -2.92 | -2.16 (inactive) |
| COC(=O)c1c(CC[C@@H](CO)NC(=O)N[C@H](Cc2ccccc2)Cn2cc(-c3ccccc3N)nn2)oc(C(C)=O)c1C(=O)OC | 0.238 | 0.475 | 0.169 | -0.0234 | 0.229 | -0.864 | -0.474 (inactive) | -0.415 | 0.65 | -0.0935 (inactive) |
| COCCOC(=O)N1C(=O)[C@@]2(c3cc(C#CCNC(N)=O)ccc31)[C@H](c1ccc(O)cc1)N1[C@H](c3ccccc3)[C@H](c3ccccc3)OC(=O)[C@H]1[C@@H]2C(=O)N1CCCCCCC1 | -0.55 | 0.012 | -0.49 | -0.441 | 0.0294 | -1.85 | -0.731 (inactive) | 0.399 | 0.298 | 0.215 (inactive) |
| CN(C)CCCNC(=O)[C@@H]1c2ccccc2C(=O)N(Cc2ccccc2)[C@H]1c1ccc(CO)cc1 | 2.34 | 0.917 | 1.31 | -0.0214 | 0.932 | 1.89 | 0.418 (inactive) | 0.0996 | 0.108 | 0.534 (inactive) |
| CC(=O)O[C@H]1C2=C(C(=O)[C@@H]3O[C@@H]31)[C@H]1C(C)O[C@@H]2[C@@]23C(=O)[C@@H]4O[C@@H]4[C@@H](O)C2=CO[C@H](C)[C@@H]13 (stereo not given in full) | -0.192 | -0.392 | -1.54 | -3 | -2.64 | -1.92 | -0.78 (inactive) | 0.151 | -1.05 | 0.4 (inactive) |
| CCCC[C@@H]1C[C@H]1[C@@H](NS(=O)(=O)c1cccc2cccnc12)c1ccc(-c2ccccc2)cc1 | -1.11 | -1.08 | -0.0369 | 0.252 | 0.0748 | -1.13 | -0.43 (inactive) | -0.214 | -1.49 | 0.239 (inactive) |
| CCc1cccc(NC(=O)O[C@H]2[C@H](OC(=O)Nc3ccc4c(c3)OCO4)[C@@H](OC(=O)Nc3ccc4c(c3)OCO4)[C@@H](OC)O[C@@H]2CO)c1 | -1.1 | 0.29 | -1.66 | -1.33 | -0.976 | 0.0535 | 0.892 (inactive) | -0.806 | -0.503 | 0.735 (inactive) |
